The results in this text go back to PubChem BioAssay.

Usually AC50 stands for the midpoint of the concentration-response curve, whichever way the signal moves. A word on the IC50: it is the concentration needed to halve the response being measured. In general, viability refers to a read-out of living cells in per cent, often relative to untreated cells.

Records with an inconclusive call do not appear. Activity calls are given as the source filed them.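 The calls were made as follows, unless noted: active = normalized viability below 100% at a tested concentration; inactive = the rest.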

A short description of assay [1]: growth inhibition of DIPG glioma cells, dose response, cell-based, SU-DIPG-XVII, MIPE5.0, CellTiter-Glo, qHTS (AID 1347060; cut-off not given, nearly all actives have AC50 up to about 26 µM;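 as to AC50: cells exposed to compound for 48 hours before viability readout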). To be noted: SU-DIPG-XVII viability, CellTiter-Glo ATP luminescence. For orientation: In ATP-based viability assays light output follows the ATP content of the culture.
Assay [2] in a line: growth inhibition of DIPG glioma cells, dose response, cell-based, SU-DIPG-XIII, MIPE4.0, CellTiter-Glo, qHTS (AID 1347061; cut-off not given, nearly all actives have AC50 up to about 37 µM;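 also: cells exposed to compound for 48 hours before readout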). Particulars: SU-DIPG-XIII viability, CellTiter-Glo ATP luminescence.
A short description of assay [3]: growth inhibition of DIPG glioma cells, dose response, cell-based, SU-DIPG-XIII, MIPE5.0, CellTiter-Glo, qHTS (AID 1347064; cut-off not given, nearly all actives have AC50 up to about 23 µM;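 as to AC50: cells exposed to compound for 48 hours before the viability read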). To be noted: SU-DIPG-XIII viability, CellTiter-Glo ATP luminescence.
Assay [4] in a line: viability loss in pontine glioma line – cell-based, SU-DIPG-XXV, MIPE5.0, CellTiter-Glo, qHTS, dose response (AID 1347065; cut-off not given, nearly all actives have AC50 up to about 26 µM;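 also: cells exposed to compound for 48 hours before ATP readout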). To be noted: CellTiter-Glo ATP luminescence.
Assay [5] can be described thus: JHH-DIPG-1 glioma cell viability, MIPE5.0 library, CellTiter-Glo luminescence, qHTS (AID 1347067; cut-off not given, nearly all actives have AC50 up to about 26 µM;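 also: cells exposed to compound for 48 hours before readout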). To be noted: JHH-DIPG-1 glioma viability, CellTiter-Glo ATP luminescence.
The nature of assay [6]: SU-DIPG-XXV glioma cell viability, MIPE5.0 library, qHTS (AID 1347068; cut-off not given, nearly all actives have IC50 up to about 30 µM;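 as to IC50: cells exposed to compound for 48 hours before viability readout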). On the technique in general: qHTS replaces the single test concentration by a dilution series.
A short description of assay [7]: SU-DIPG-VI glioma cell viability, MIPE4.0 library, CellTiter-Glo luminescence, qHTS (AID 1347066; cut-off not given, nearly all actives have AC50 up to about 30 µM;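 also: cells exposed to compound for 48 hours before readout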). To be noted: CellTiter-Glo ATP luminescence.
A short description of assay [8]: growth inhibition of DIPG glioma cells, dose response, cell-based, SU-DIPG-IV, MIPE4.0, CellTiter-Glo, qHTS (AID 1347063; cut-off not given, nearly all actives have AC50 up to about 30 µM;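 also: compound exposure lasted 48 hours before the viability readout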). To be noted: SU-DIPG-IV viability, CellTiter-Glo ATP luminescence.
Assay [9] in a line: sensitizers of A549 cells to miR-34 induction, primary screen, imaging, A549 dox-inducible miR-34, nuclei and caspase counts (AID 1347080;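 active = compounds whose cell count with miR-34 switched on is under 0.7 times the count with it off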). To be noted: A549 miR-34 inducible, Hoechst nuclei count, 48 h.
Assay [10] can be described thus: modifiers of HSF1 nuclear foci, imaging, Selleck Cancer Library (AID 1347162; in the data active = plate-normalised HSF1 focus index below about 0.46). Particulars: human cells, at 10 µM; SSMD: measured here: HSF1 foci SSMD mean; cell count: measured here: cell number; plate-normalised HSF1 focus index: stronger effect = lower value.
Assay [11] in a line: survival rescue of mitochondrial mutant cells in low glucose, primary screen, MELAS cybrids, Rieske KO mouse fibroblasts, CellTiter-Glo (AID 1508586;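 active = mean z-score across replicates of 1.96 or higher in either the MELAS or the Rieske mutant cell line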;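 also: z relative to plate mean and SD of compound and empty wells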).
The nature of assay [12]: ovarian cancer cell viability with rucaparib, profiling panel, oncology-focused library, rucaparib conditional (AID 1508598). To be noted: patient-derived ovarian cancer cells, CellTiter-Glo viability, 144 h, stronger effect = lower value.

With `NC(=O)c1c(OCc2c(F)cc(Br)cc2F)nsc1NC(=O)NCCCCN1CCCC1`, the AC50 in assay [1] is 4.68 µM (active); in assay [2], 6.62 µM (active); in assay [3], 3.32 µM (active); in assay [4] it was 3.32 µM (active); in [5] it was 18.6 µM (active). Further, the IC50 in assay [6] was 23.5 µM (active).
In the case of `Cc1c[nH]c(/C=C2\C(=O)Nc3ccccc32)c1CCC(=O)O`, the AC50 in assay [1] is 14.8 µM (active); in assay [2], 5.9 µM (active); in [4] it was 10.5 µM (active); in assay [5] it was 16.6 µM (active). Besides, in [7], the result was inactive.
In the case of `O=C(Nc1ccc(Oc2ccnc3[nH]ccc23)c(F)c1)c1cccn(-c2ccc(F)cc2)c1=O`, the outcome in assay [1], in assay [2], in [3], in [4], in [7] and in assay [5] was inactive. Further, in assay [6], the molecule was classed as inactive.
Consider `Cc1cn(-c2cc(NC(=O)c3ccc(C)c(Nc4nccc(-c5cccnc5)n4)c3)cc(C(F)(F)F)c2)cn1`, for which the AC50 in assay [1] is 10.5 µM (active); in assay [8], 8.33 µM (active); in [4], 10.5 µM (active); in assay [5], 11.8 µM (active). In addition, the molecule was called inactive in assay [2]. The fold change in assay [9] (stronger effect = lower value, cell number ratio, induced over uninduced) is 0.874 (inactive); in [9] (measured here: relative caspase fold change +Dox/-Dox), 0.941. Moreover, the cell count in [9] (measured here: total cells with miR-34 induction, stronger effect = lower value) is 1260; in assay [9] (measured here: total cells without miR-34 induction) it was 1440; in [10] it was 7680. In addition, in assay [10], the SSMD stood at 0.723. Besides, the plate-normalised HSF1 focus index in [10] is 1.05 (inactive). The z-score in [11] (MELAS cybrid survival, CellTiter-Glo 48 h, stronger effect = higher value) is 3.41 (active); in assay [11] (Rieske KO mouse fibroblast survival, CellTiter-Glo 72 h), -0.657. The viability in assay [12] (at 0.000305 µM, OCI-C5x cells, with rucaparib 10 µM, 100% = cells with rucaparib alone) was 106% (inactive); in assay [12] (at 0.000305 µM, OCI-C5x cells, without rucaparib), 116% (inactive); in [12] (at 0.000305 µM, OCI-P5x cells, with rucaparib 20 µM, 100% = cells with rucaparib alone), 103% (inactive); in [12] (at 0.000305 µM, OCI-P5x cells, without rucaparib) it was 105% (inactive); in assay [12] (at 0.00122 µM, OCI-C5x cells, with rucaparib 10 µM, 100% = cells with rucaparib alone), 108% (inactive); in assay [12] (at 0.00122 µM, OCI-C5x cells, without rucaparib) it was 117% (inactive). Moreover, the viability in assay [12] (at 0.00122 µM, OCI-P5x cells, with rucaparib 20 µM, 100% = cells with rucaparib alone) was 100% (inactive); in [12] (at 0.00122 µM, OCI-P5x cells, without rucaparib) it was 101% (inactive); in assay [12] (at 0.00488 µM, OCI-C5x cells, with rucaparib 10 µM, 100% = cells with rucaparib alone) it was 109% (inactive); in [12] (at 0.00488 µM, OCI-C5x cells, without rucaparib), 116% (inactive); in [12] (at 0.00488 µM, OCI-P5x cells, with rucaparib 20 µM, 100% = cells with rucaparib alone), 103% (inactive); in [12] (at 0.00488 µM, OCI-P5x cells, without rucaparib) it was 98.8% (active). For the same molecule, the viability in [12] (at 0.0195 µM, OCI-C5x cells, with rucaparib 10 µM, 100% = cells with rucaparib alone) was 105% (inactive); in assay [12] (at 0.0195 µM, OCI-C5x cells, without rucaparib), 127% (inactive); in assay [12] (at 0.0195 µM, OCI-P5x cells, with rucaparib 20 µM, 100% = cells with rucaparib alone), 102% (inactive); in [12] (at 0.0195 µM, OCI-P5x cells, without rucaparib), 91.4% (active); in assay [12] (at 0.0781 µM, OCI-C5x cells, with rucaparib 10 µM, 100% = cells with rucaparib alone), 117% (inactive); in assay [12] (at 0.0781 µM, OCI-C5x cells, without rucaparib) it was 116% (inactive). In addition, the viability is 98.7% (active) in [12] (at 0.0781 µM, OCI-P5x cells, with rucaparib 20 µM, 100% = cells with rucaparib alone); 104% (inactive) in [12] (at 0.0781 µM, OCI-P5x cells, without rucaparib); 107% (inactive) in [12] (at 0.313 µM, OCI-C5x cells, with rucaparib 10 µM, 100% = cells with rucaparib alone); 118% (inactive) in [12] (at 0.313 µM, OCI-C5x cells, without rucaparib); 116% (inactive) in assay [12] (at 0.313 µM, OCI-P5x cells, with rucaparib 20 µM, 100% = cells with rucaparib alone); 103% (inactive) in [12] (at 0.313 µM, OCI-P5x cells, without rucaparib). Besides, the viability in assay [12] (at 1.25 µM, OCI-C5x cells, with rucaparib 10 µM, 100% = cells with rucaparib alone) is 127% (inactive); in [12] (at 1.25 µM, OCI-C5x cells, without rucaparib) it was 117% (inactive); in [12] (at 1.25 µM, OCI-P5x cells, with rucaparib 20 µM, 100% = cells with rucaparib alone), 97.7% (active); in assay [12] (at 1.25 µM, OCI-P5x cells, without rucaparib) it was 91.7% (active); in assay [12] (at 5 µM, OCI-C5x cells, with rucaparib 10 µM, 100% = cells with rucaparib alone), 139% (inactive); in assay [12] (at 5 µM, OCI-C5x cells, without rucaparib), 116% (inactive). The viability in assay [12] (at 5 µM, OCI-P5x cells, with rucaparib 20 µM, 100% = cells with rucaparib alone) is 68% (active); in [12] (at 5 µM, OCI-P5x cells, without rucaparib), 30.3% (active).
